# ALDH1A1 block – ALDH1A1 (human) enzyme inhibition | 7.3% of 220,000 active | AID 1030 | Potency, µM (titrated, usually from 75.3 µM), usual class: inhibitors | Purified ALDH1A1, NADH fluorescence, propionaldehyde substrate | P00352
# PNC inhibitor – inhibitors of perinucleolar compartment assembly. PC3M PTB-GFP, PNC prevalence imaging, 16 h; active compounds read low. activity change (PNC), negative = inhibition, % at 10 µM. 3.1% of 140,000 active. AID 2417;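 active means readout at or below -70, meaning at least 70% loss of cells showing the perinucleolar compartment, a nuclear body marking cancer cells; inconclusive means readout between -30 and a set limit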
#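 Compounds are pinned in duplicate onto adhered PC3M cells stably expressing GFP-tagged PTB and incubated 16 h at 37 C. Cells are then fixed, nuclei stained with Hoechst, and PNC-positive cells counted.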
# HPGD block – inhibitors of human 15-hydroxyprostaglandin dehydrogenase (HPGD); purified HPGD, NADH fluorescence kinetic, PGE2 substrate; P15428; AID 894; Potency, µM, hits mostly inhibitors; 4.3% of 150,000 active
# Target sequence (P15428 whole entry, looked up): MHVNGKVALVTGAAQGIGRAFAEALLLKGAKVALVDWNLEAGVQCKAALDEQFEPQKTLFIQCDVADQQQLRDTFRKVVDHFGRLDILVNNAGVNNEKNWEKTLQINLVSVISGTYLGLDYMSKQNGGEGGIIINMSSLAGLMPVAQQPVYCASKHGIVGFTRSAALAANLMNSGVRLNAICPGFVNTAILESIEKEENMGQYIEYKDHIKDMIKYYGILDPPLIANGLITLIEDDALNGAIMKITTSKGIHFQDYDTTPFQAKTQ
#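 20 nM HPGD preincubated 15 min at room temperature with compound in 50 mM Tris-HCl pH 8, 0.01% Tween 20. Started with 1 mM NAD+ and 30 uM prostaglandin E2; NADH fluorescence (360/450 nm) read 5 times over 30-s intervals, last minus first.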
# Hits are given with their value; 0 = inactive; ? = inconclusive; - = not tested or not shown; [ ] = another dose, or the depositor's remark. Rows were chosen to be rich in hits. Some 11% of all compounds tested hit in one or more screens of this group. Unless noted, the call rests on the fitted dose curve; in most records, active means well fitted inhibition curve with a large enough effect (not every such curve was filed as active); inconclusive means small, poorly fitted or top-dose-only effect, or another doubt; inactive means no such curve, though single readings can be large or run the other way.
SMILES,ALDH1A1 block,PNC inhibitor,HPGD block
O=c1c2cccnc2[nH]c(=S)n1Cc1ccccc1,0,0,0
COC(=O)c1ccc(C(=O)Nc2ccc(C(C)C)cc2N)cc1,0,-,-
CC1Cc2ccccc2N1C(=O)CSc1nnnn1C(C)C (stereo unspecified),28µM,0,0
Cc1nnc(SCC(=O)Nc2nc(-c3ccc(F)cc3)cs2)[nH]c1=O,0,-,-
CCOc1cccc(N2C(=O)CC(N3CCN(c4nc5ccccc5s4)CC3)C2=O)c1 (stereo unspecified),0,?,0
O=C(c1csnn1)N1CCC[C@@]2(CCN(C(c3ccccc3)c3ccccc3)C2)C1,0,-,0
Cc1ccc(OC(=O)c2sc(Cl)nc2C)cc1C,20µM,0,0
Cc1ccc(CSc2ncnc3c2cnn3Cc2ccccc2)cc1,0,0,0
CC(C)OC(=O)c1cc(-c2ccc(C=O)o2)ccc1Cl,8.9µM,?,0
CCCn1c2ccccc2c2nnc(SCC(=O)OCC)nc21,?,0,0
O=C(c1ccc(-n2cccc2)cc1)N1CCCCC1,32µM,-,-
CCCCC(CC)C(=O)Nc1ncc([N+](=O)[O-])s1 (stereo unspecified),0,-,-
O=C(CNCCC1=CCCCC1)Nc1ccccc1N1CCCCC1,9.5µM,0,?
O=C1/C(=C\c2ccc(C(F)(F)F)cc2)CSc2sccc21,0,-,-
Cc1ccc(S(=O)(=O)Nc2cc(C(F)(F)F)ccc2N2CCOCC2)cc1C,?,0,0
COC(=O)C1(C)C=C(Nc2ccc(OC)cc2)C(=O)N1c1ccc(OC)cc1 (stereo unspecified),?,-,0
Cc1ccc(OCC(=O)NNC(=O)C(C)Sc2ncnc3sc(C)c(C)c23)cc1 (stereo unspecified),?,?,32µM
COc1ccc(OCC(=O)NC(=S)Nc2ccccc2F)cc1,?,?,0
COc1ccc(C(C(=O)NCC2CCCO2)N(C(=O)CNC(=O)c2cccs2)c2ccc(C)cc2)cc1OC (stereo unspecified),0,-,-
O=C1CC[C@@]23CCCN2C(=O)CCCC3C1 (stereo partly specified),0,-,0
COc1ccc(NS(=O)(=O)c2cccc(Cl)c2Cl)cc1S(=O)(=O)N1CCCCC1,0.355µM,0,0
COc1ccc(OC)c(C(=O)COC(=O)C2CC3CCCC(C2)C3=O)c1 (stereo unspecified),7.08µM,?,0
N#CCCN1CCN(C(=S)c2ccc(-c3cc(Cl)ccc3Cl)o2)CC1,?,0,0
O=C(CCN1C(=O)C2C3C=CC(C3)C2C1=O)N1CCN(c2ccccn2)CC1 (stereo unspecified),?,0,?
CCc1ccc2c(c1)N(C[C@H](C)CN(C)C)c1ccccc1S2,0[13.5 µM],-,0
SMILES,ALDH1A1 block,PNC inhibitor,HPGD block
COc1cccc(-c2ccc3ncnc(NCc4cnc(C)cn4)c3c2)c1,0,-,-
O=C(c1ccc(F)cc1)[C@@H]1[C@@H](C(=O)c2ccccc2)[C@@]2(C(=O)Nc3ccccc32)[C@H]2c3ccccc3C=CN12,20µM,0,0
COc1ccccc1N1CCN(C(=O)COc2ccc(C)cc2Br)CC1,?,0,0
Cc1ccc(NC(=O)CN2C(=O)S/C(=C\c3cc(C)n(-c4ccc(C(=O)O)cc4)c3C)C2=O)cc1,0,-,-
CCOC(=O)c1[nH]c(C)c(C(=O)OCC(=O)N2CCc3ccccc32)c1C,0,0,0
CCNc1nc(NC(C)(C)C)nc(N2CCCC2)n1,0,0,0
Cc1ccc(C2C(C#N)=C(N)SC(N)=C2C#N)c(C)c1,?,0,?
O=S(=O)(NCC(c1cccnc1)N1CCOCC1)c1ccc(Cl)cc1 (stereo unspecified),28µM,-,-
COCCCN1C(=O)c2ccc(C(=O)Nc3ccccc3OC)cc2C1=O,?,?,0
COc1ccc(S(=O)(=O)NCC2CCCN(C(=O)c3ccco3)C2)cc1 (stereo unspecified),4µM,-,-
N#CCC(=O)Nc1sc2c(c1C(N)=O)CCCC2,?,0,0
CCOC(=O)c1c(C)[nH]c(C(=O)COC(=O)CCC2CCCC2)c1C,0,0,0
CCOc1ccc(C(C#N)N2CCOCC2)cc1OC (stereo unspecified),10µM,0,0
Cn1c(C(=O)Nc2ccc3c(c2)OCCO3)cc2c(=O)n(C)c3ccccc3c21,25µM,0,?
Cc1cc(C(=O)C(=O)O)c(C)n1-c1ccc(Cl)cc1,0,-,-
CC(C)(C)c1ccc(C(=O)Nc2ccccc2NC(=O)c2ccco2)cc1,0,0,0
O=C(NCCO)c1cccc2c1C(=O)c1ccccc1-2,20µM,?,0
Cc1ccc([C@@]2(C)CC/C(=N/N=C3\CC[C@](C)(c4ccc(C)c(C)c4)c4cc(C)c(C)cc43)c3cc(C)c(C)cc32)cc1C,0[13.5 µM],-,0
CN(CC(=O)Nc1ccc(N2CCOCC2)cc1)Cc1c(O)ccc2ccccc12,3.5µM,-,-
CC1=CCC(C(=O)O)C(C(=O)Nc2nc3ccc(S(C)(=O)=O)cc3s2)C1 (stereo unspecified),0.22µM,0,0
COc1ccc(NCc2ccc([N+](=O)[O-])s2)c(OC)c1,25µM,0,0
C=CCn1c(C)cc(C2=NNC(=Nc3ccc(C)cc3)SC2)c1C,0,-,-
O=C(NC1CCCCC1)C1CCN(c2cnccn2)CC1,0,-94.5,0
O=C(Oc1ccccc1)c1cccc2cccc(C(=O)Oc3ccccc3)c12,0,-,-
CC(C)NC(=O)N1CCCC2(CCN(C(=O)c3cccc(F)c3)CC2)C1,0,-,0
SMILES,ALDH1A1 block,PNC inhibitor,HPGD block
CNC(=O)/C(C#N)=C\c1ccc(CNS(=O)(=O)c2ccc(Cl)cc2)o1,0,-,-
CCCn1c(=O)c(Cc2ccccc2)c(O)c2ccccc21,?,0,?
Cc1cc(NC(=O)c2ccc(Br)c(S(=O)(=O)N3CCCC3)c2)no1,0,?,0
CC(C)(C)NC(=O)C(=O)NN=C1CCCCCCCCCCC1,0,-,-
COC(=O)C(Cc1ccccc1)NC(=O)c1cc(S(=O)(=O)N(C)C)ccc1Cl (stereo unspecified),0,-,-
O=C(Oc1ccc(N(Cc2cccs2)C2=NS(=O)(=O)c3ccccc32)cc1)c1ccc(Cl)cc1,22µM,0,0
Cc1ccc(C(=O)COC(=O)CCC(=O)Nc2cccc(Cl)c2)cc1[N+](=O)[O-],?,0,0
Cc1cnc(C(=O)OCC(=O)NCc2ccc3c(c2)OCO3)cn1,0,-,-
O=C(c1noc2c1CCc1ccccc1-2)N1CCOCC1,0,0,0
CCOc1ccc2ccccc2c1/C=N/NC(=O)CNC(=O)C(c1ccccc1)c1ccccc1,?,0,?
COc1ccccc1-n1c(N)cc(=O)nc1SCC(=O)Nc1cc(C)on1,0,-,-
Cc1cc(C)nc(N2CCCC(C(=O)Nc3nnc(C)s3)C2)n1 (stereo unspecified),0,0,-
CN(C(=O)CS(=O)(=O)c1cccc(Cl)c1)c1ccccc1,0,-,-
CN(C)c1ccc(NC(N)=S)cc1,12µM,?,0
COc1cc(/C=C2\C(=O)N(c3ccccc3)N=C2C)ccc1Oc1ccc([N+](=O)[O-])cc1[N+](=O)[O-],?,0,13µM
CC(=O)Nc1cccc(NC(=O)c2c(-c3ccccc3Cl)noc2C)c1,0,0,0
O=c1c2ccccc2nc2n1C(CSCc1ccc(Cl)cc1Cl)CS2 (stereo unspecified),0,0,0
O=C(O)c1sccc1SCc1ccc(Cl)cc1Cl,0,0,0
O=C(CCC1CCCN(C(=O)C2(c3ccccc3)CC2)C1)N1CCN(c2ccccn2)CC1 (stereo unspecified),0,-,-
Cc1ccc(S(=O)(=O)N2CCCCC2)cc1NC(=O)COc1ccccc1F,0,-,-
COc1ccc(Cl)cc1-n1c(C)cc(C=O)c1C,12.6µM,0,14.1µM
CCc1ccc(NC(=O)CC2NCCNC2=O)cc1 (stereo unspecified),0,0,0
CC/C=C\C/C=C\C/C=C\C/C=C\C/C=C\C/C=C\CCC(=O)NCCO,?,-,0
CC1(C)CC(=O)C2=C(C1)OC(N)=C(C#N)C21C(=O)N2CCCc3cccc1c32 (stereo unspecified),7.08µM,0,0
CC(=O)NCCNc1ncnc2ccc(-c3ccccc3C(F)(F)F)cc12,0,-,-
C=C1c2cccc(C(F)(F)F)c2O[C@H](C(=O)OCC)C1OC (mixture of isomers),0,-,0
COc1cc(/C=N/N2C(=O)CSC2=S)ccc1O,28µM,0,0
COc1ccccc1-c1nccc(-n2ccnc2)n1,0,-,0
